From publication PMC5540273 (PLoS ONE, 2017)

Tests used:
Conditions in all cases: concentration: 1 μM, replicates: in singlicate; n = 1
[1] = tested on: NEK3
[2] = tested on: NEK4
[3] = tested on: NEK5
[4] = tested on: NEK6
[5] = tested on: NEK7
[6] = tested on: NEK9
[7] = tested on: T1, NIK
T1 construct: gene MAP3K14

[8] = tested on: T2, NIM1
T2 construct: gene MGC42105

[9] = tested on: NLK
[10] = tested on: T3, OSR1
T3 construct: gene OXSR1
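Also: KINOMEscan kinase panel screen.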

Fc1ccc(-c2ncn(CCCNCc3ccccc3)c2-c2ccncc2)cc1
%Inh [1]: 31%
%Inh [2]: 7%
%Inh [3]: 6%
%Inh [4]: 12%
%Inh [5]: 0%
%Inh [6]: 0%
%Inh [7]: 12%
%Inh [8]: 15%
%Inh [9]: 13%
%Inh [10]: 19%

Cl.Fc1ccccc1COc1ccc(Nc2ncnc3ccc(-c4nnc(C(F)(F)F)o4)cc23)cc1Cl [GW424170]
%Inh [1]: 0%
%Inh [2]: 0%
%Inh [3]: 4%
%Inh [4]: 0%
%Inh [5]: 0%
%Inh [6]: 0%
%Inh [7]: 10%
%Inh [8]: 0%
%Inh [9]: 0%
%Inh [10]: 0%

COc1ccc(NC(=O)c2ccc(-c3cc(-c4nnc(C)o4)ccc3C)cc2)cc1 [GW595885]
%Inh [1]: 5%
%Inh [2]: 19%
%Inh [3]: 4%
%Inh [4]: 0%
%Inh [5]: 0%
%Inh [6]: 0%
%Inh [7]: 0%
%Inh [8]: 20%
%Inh [9]: 10%
%Inh [10]: 14%

Fc1ccc(Nc2nccc(-c3c(-c4ccc(Cl)cc4)nn4ncccc34)n2)cc1F [GW829058]
%Inh [1]: 11%
%Inh [2]: 8%
%Inh [3]: 13%
%Inh [4]: 21%
%Inh [5]: 0%
%Inh [6]: 5%
%Inh [7]: 43%
%Inh [8]: 34%
%Inh [9]: 70%
%Inh [10]: 28%

Cl.O=S(=O)(c1cccc(F)c1)c1ccc(Nc2ncnc3cc(Br)sc23)cc1Cl [GSK306886]
%Inh [1]: 0%
%Inh [2]: 0%
%Inh [3]: 59%
%Inh [4]: 0%
%Inh [5]: 0%
%Inh [6]: 23%
%Inh [7]: 4%
%Inh [8]: 0%
%Inh [9]: 44%
%Inh [10]: 0%

OCCOCCn1ccc2ncnc(Nc3ccc(Oc4cccc(Cl)c4)c(Cl)c3)c21
%Inh [1]: 10%
%Inh [2]: 0%
%Inh [3]: 0%
%Inh [4]: 0%
%Inh [5]: 0%
%Inh [6]: 0%
%Inh [7]: 0%
%Inh [8]: 0%
%Inh [9]: 0%
%Inh [10]: 0%

O=C(NCCCN1CCCC1=O)c1cnc(NCc2cc(Cl)ccc2Cl)nc1NC1CCNCC1
%Inh [1]: 37%
%Inh [2]: 0%
%Inh [3]: 0%
%Inh [4]: 0%
%Inh [5]: 0%
%Inh [6]: 0%
%Inh [7]: 0%
%Inh [8]: 0%
%Inh [9]: 2%
%Inh [10]: 0%

O=C(Nc1ccccc1)Nc1ccc(Oc2ccc3nccn3n2)cc1
%Inh [1]: 8%
%Inh [2]: 0%
%Inh [3]: 20%
%Inh [4]: 0%
%Inh [5]: 0%
%Inh [6]: 0%
%Inh [7]: 0%
%Inh [8]: 0%
%Inh [9]: 2%
%Inh [10]: 0%

Cl.c1ccc(Cn2ncc3cc(Nc4ncnc5ccccc45)ccc32)cc1 [GW273749]
%Inh [1]: 2%
%Inh [2]: 0%
%Inh [3]: 18%
%Inh [4]: 0%
%Inh [5]: 1%
%Inh [6]: 15%
%Inh [7]: 0%
%Inh [8]: 3%
%Inh [9]: 0%
%Inh [10]: 10%

O=C(Nc1n[nH]c2nc(-c3ccco3)c(Br)cc12)c1ccc(CN2CCCC2)cc1.O=C(O)[C@H](O)[C@@H](O)C(=O)O [SB-742352]
%Inh [1]: 0%
%Inh [2]: 0%
%Inh [3]: 0%
%Inh [4]: 0%
%Inh [5]: 10%
%Inh [6]: 0%
%Inh [7]: 0%
%Inh [8]: 0%
%Inh [9]: 0%
%Inh [10]: 0%

COc1ccc(Nc2nccc(N3CCC(NC(=O)c4cccc(NC(C)=O)c4)C3)n2)cc1 (centres unmarked) [GSK1379732]
%Inh [1]: 11%
%Inh [2]: 0%
%Inh [3]: 25%
%Inh [4]: 0%
%Inh [5]: 0%
%Inh [6]: 13%
%Inh [7]: 28%
%Inh [8]: 47%
%Inh [9]: 12%
%Inh [10]: 7%

C[C@@H]1CCN(C(=O)CO)C[C@@H]1N(C)c1ncnc2[nH]ccc12
%Inh [1]: 38%
%Inh [2]: 0%
%Inh [3]: 1%
%Inh [4]: 0%
%Inh [5]: 0%
%Inh [6]: 0%
%Inh [7]: 0%
%Inh [8]: 0%
%Inh [9]: 100%
%Inh [10]: 0%

CSc1ccc(NC2=C(c3ccccc3Cl)C(=O)NC2=O)cc1 [SB-342411]
%Inh [1]: 0%
%Inh [2]: 0%
%Inh [3]: 8%
%Inh [4]: 0%
%Inh [5]: 0%
%Inh [6]: 15%
%Inh [7]: 0%
%Inh [8]: 0%
%Inh [9]: 56%
%Inh [10]: 2%

O=C(CCO)NCCn1ccc2ncnc(Nc3ccc(Oc4cccc(C(F)(F)F)c4)c(Cl)c3)c21
%Inh [1]: 18%
%Inh [2]: 0%
%Inh [3]: 0%
%Inh [4]: 0%
%Inh [5]: 0%
%Inh [6]: 0%
%Inh [7]: 6%
%Inh [8]: 0%
%Inh [9]: 0%
%Inh [10]: 0%

COc1cc2ncnc(Nc3ccc(OCc4ccccc4Br)c(Cl)c3)c2cc1OC.Cl [GI261590]
%Inh [1]: 12%
%Inh [2]: 0%
%Inh [3]: 14%
%Inh [4]: 0%
%Inh [5]: 0%
%Inh [6]: 0%
%Inh [7]: 20%
%Inh [8]: 22%
%Inh [9]: 26%
%Inh [10]: 0%

Clc1cc(Nc2ncnc3cc[nH]c23)ccc1OCc1ccccn1
%Inh [1]: 22%
%Inh [2]: 6%
%Inh [3]: 0%
%Inh [4]: 16%
%Inh [5]: 0%
%Inh [6]: 7%
%Inh [7]: 0%
%Inh [8]: 35%
%Inh [9]: 0%
%Inh [10]: 2%

Fc1cccc(COc2ccc(Nc3ncnc4sc(-c5ccc[nH]5)cc34)cc2Cl)c1 [GW707818]
%Inh [1]: 1%
%Inh [2]: 0%
%Inh [3]: 31%
%Inh [4]: 0%
%Inh [5]: 0%
%Inh [6]: 17%
%Inh [7]: 0%
%Inh [8]: 14%
%Inh [9]: 23%
%Inh [10]: 0%
